# Experimental data reported in PubChem BioAssay AID588391 (Broad Institute, 2011).
# The whole screen tested about 350,000 compounds, of which about 180 (0.051%) were called active. The full list was thinned out, with actives kept by preference. Unmarked numbers belong to inactive results.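 The calls were made as follows: active = mean inhibition across replicates of 30% or more, whatever share of single replicates reach that level; inconclusive = mean inhibition below 30% while every single replicate reaches 30%; inactive = the rest.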
# Molecular target: Protein disulfide-isomerase (Homo sapiens) (UniProt P07237)
# Experiment: blockers of PDI-driven insulin aggregation – biochemical, turbidity, single point, plate reader, primary screen (AID 588391);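 also: absorbance from insulin aggregation driven by PDI reduction with DTT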
# Conditions: A650, 90 min, at 10 µM, stronger effect = higher value
# Chain of Protein disulfide-isomerase (Homo sapiens) (P07237 whole entry, looked up): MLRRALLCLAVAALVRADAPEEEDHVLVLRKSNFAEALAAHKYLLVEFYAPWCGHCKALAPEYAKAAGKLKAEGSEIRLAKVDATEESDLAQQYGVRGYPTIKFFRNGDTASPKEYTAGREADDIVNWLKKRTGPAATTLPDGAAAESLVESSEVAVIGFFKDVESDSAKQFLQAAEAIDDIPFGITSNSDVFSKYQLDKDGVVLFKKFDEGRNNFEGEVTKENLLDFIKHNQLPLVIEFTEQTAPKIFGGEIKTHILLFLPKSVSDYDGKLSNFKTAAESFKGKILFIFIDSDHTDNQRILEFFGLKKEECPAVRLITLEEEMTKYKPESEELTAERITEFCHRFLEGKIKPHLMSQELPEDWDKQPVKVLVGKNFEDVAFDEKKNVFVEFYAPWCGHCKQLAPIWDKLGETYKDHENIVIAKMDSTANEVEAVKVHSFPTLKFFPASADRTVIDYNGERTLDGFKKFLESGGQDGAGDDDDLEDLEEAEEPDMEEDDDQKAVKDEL
row,Compound,inhibition
1,Oc1cccc2cc(-c3ccncc3)cnc12,-15.1%
2,CCNC(=O)C1CCCN(C(=O)c2cc(F)ccc2C)CC1 (stereo unspecified),-2.55%
3,CC(=O)Nc1cc(-c2ccccc2N(C)C)cn2c(-c3ccc(F)c(Cl)c3)cnc12,-1.53%
4,COc1ccc(NC(=O)C2(C)Cc3c(-c4cccc(NC(C)=O)c4)ccnc3O2)cc1 (stereo unspecified),-2.98%
5,Nc1nc(CSc2nnnn2-c2ccccc2)nc(Nc2ccccc2)n1,-5.2%
6,NC(Cc1ccc(F)cc1)c1csc(Nc2nncc3ccccc23)n1 (stereo unspecified),-3.01%
7,CC(=O)NN=C(C)c1ccc(NC(=O)C2CC2)cc1,11.5%
8,COc1ccc(C(C)(O)c2nc(-c3cc(F)cc(F)c3)cs2)cc1 (stereo unspecified),-18.6%
9,NC(Cc1ccccc1)c1csc(Nc2cc(Oc3ccccc3)ncn2)n1 (stereo unspecified),0.811%
10,CC(C)Oc1cc(F)ccc1-c1cc(C(=O)Nc2cccc(Cl)c2)[nH]n1,12.1%
11,CCc1nc2ccc(C(=O)NC3CCN(Cc4ccccc4)CC3)cn2c1N(CC)CCOC,-3.56%
12,CC(=O)Nc1cc(-c2ccc(N3CCN(C)CC3)cc2)cn2c(-c3ccc(F)cc3)cnc12,0.066%
13,CCCNC(=O)C1(C)CCN(Cc2csc(-c3ccc(Cl)cc3)n2)C1 (stereo unspecified),14.3%
14,O=C1N=C(N2CCc3ccccc3C2)S/C1=C\c1ccc(O)cc1,-5.75%
15,CCOC(=O)c1c(NC(C)=O)sc2c(O)c(Br)ccc12,3.13%
16,COCOc1cccc(CN2CCC(C)(Oc3ccc(SC)cc3)C2)c1 (stereo unspecified),-14.7%
17,CCCS(=O)(=O)NC(=O)C1(C)CCCN(C(=O)c2cccs2)C1 (stereo unspecified),5.08%
18,CCCCC(=O)N(C)c1c(CC)nc2c(OCc3ccc(Cl)cc3Cl)cccn12,-3.52%
19,COc1ccc(-c2cc3nc(NCCOc4ccccc4)ccn3n2)cc1,8.41%

row,Compound,inhibition
1,CCc1nc2ccc(C(=O)Nc3cc(-c4ccccc4)ccc3OC)cn2c1N(CC)CC(=O)N(C)C,-5.43%
2,CCc1nc2c(OCCC3CCCCC3)cccn2c1N(C)C(=O)c1ccco1,4.27%
3,CC1(Cc2ccccc2C#N)C(=O)Nc2ccc(-c3ccc4[nH]ccc4c3)cc21 (stereo unspecified),7.54%
4,CCCC(=O)N1CCC1(C)C(=O)Nc1ccc(-n2cncn2)cc1 (stereo unspecified),4.25%
5,CCOc1ccc(Cl)cc1-c1cc(C(=O)NCc2cccs2)[nH]n1,5.86%
6,CC(C)Cn1cc(-c2cncc3nccn23)cn1,-0.067%
7,Cc1ccc(NS(=O)(=O)c2cc3c(cc2Br)NC(=O)CO3)cc1C,-4.51%
8,CN(C)CCNC(=O)c1cccc(-c2cnc3c(NC=O)cc(-c4cccc(C(F)(F)F)c4)cn23)c1,4.96%
9,CCOC(=O)c1c(CN2CCOCC2)n(-c2ccccc2)c2ccc(O)cc12,27.2%
10,Cc1cccn2c(CN(C)C3CCCc4ccccc43)c(C(=O)N3CCOCC3)nc12 (stereo unspecified),36.6% (active)
11,NC1=NC(=O)S/C1=C\c1ccc(O)cc1,43.5% (active)
12,O=C(NCc1ccc(F)cc1)c1cc(C2CCCCN2C(=O)c2cccs2)on1 (stereo unspecified),-0.163%
13,COc1ccc(S(=O)(=O)N2CCCCC2c2cc(C(=O)NCc3ccc(F)cc3)no2)cc1 (stereo unspecified),-0.518%
14,COCCNc1ncnc2c1ncn2[C@H]1CN(Cc2ccc(OC)cc2)C[C@@H](CO)O1,-0.829%
15,CC1(C(=O)NCc2ccc3c(c2)OCO3)CCN1CCc1ccccc1 (stereo unspecified),3.4%
16,Cn1c(Nc2ccc(F)cc2)nc2cc(-c3ccsc3)sc2c1=O,-4.93%
17,Cc1ccc(CNC(=O)Nc2nnc([C@H]3C[C@H](O)[C@@H](CO)O3)s2)cc1,-0.839%
18,COc1cc(F)ccc1-c1cc(C(=O)NCC2CCCCC2)[nH]n1,25%
19,CCCC/C=C/c1cccc2nncn12,15.4%

row,Compound,inhibition
1,CC1(C(=O)Nc2cccc(Oc3ccccc3)c2)CCN1Cc1ccccc1Cl (stereo unspecified),8.27%
2,CCCNC(=O)C1(C)CCN1C(=O)Cc1ccc(-c2ccccc2)cc1 (stereo unspecified),12.7%
3,OC(c1ccccc1)c1nc(-c2cnc3ccccc3c2)cs1 (stereo unspecified),4.04%
4,CC1(C(=O)NS(=O)(=O)c2cccc(F)c2)CCN1C(=O)c1cccc2ccccc12 (stereo unspecified),-12.2%
5,Cc1ccccc1Cn1c(C)c(C(=O)NCc2cccc(C(F)(F)F)c2)sc1=O,-0.337%
6,CS(=O)(=O)/C(C#N)=C/c1cccn1S(=O)(=O)c1ccc([N+](=O)[O-])cc1,6.24%
7,CCNC(=O)C1(C)CCN(Cc2ccc(C(=O)OCC)o2)C1 (stereo unspecified),8.45%
8,CC(C)NC(=O)C1(C)CCCCCN1C(=O)c1ccc(-c2ccccc2)cc1 (stereo unspecified),0.373%
9,CC(=O)Nc1cc(-c2ccccc2F)cn2c(-c3cccc(C(F)(F)F)c3)cnc12,0.488%
10,CCCOc1ccc(F)cc1-c1cc(C(=O)Nc2ccc(F)cc2)[nH]n1,5.38%
11,COc1ccc(Cl)cc1-c1cc(C(=O)Nc2cc(OC)c(OC)c(OC)c2)[nH]n1,-0.731%
12,CC(C)Cc1ccc(-c2cc3nc(NCc4cccc(Cl)c4)ccn3n2)cc1,-8.06%
13,CCNC(=O)C1CCCN(C(=O)c2ccc(OC)cc2OC)CC1 (stereo unspecified),-2.37%
14,CCc1nc2ccc(C(=O)N(C)CCN(C)C)cn2c1N(CC)CCOC,12.7%
15,Cc1cc(O)ccc1-c1cc(C(=O)NCc2cc(C(F)(F)F)cc(C(F)(F)F)c2)[nH]n1,-11.3%
16,COc1ccc(OC)c(NC(=O)C2(C)CCN2C(=O)Cc2ccccc2)c1 (stereo unspecified),0.456%
17,CC(=O)c1ccc(-c2cnc3c(NC=O)cc(-c4cccc(NS(C)(=O)=O)c4)cn23)cc1,16.7%
18,OC[C@H]1O[C@@H](c2nc(-c3nc(-c4ccc(F)cc4)no3)cs2)[C@H](O)[C@@H](O)[C@H]1O,9.06%
